What all share (conditions): mRNA level, 48 h; actives raise or lower the signal
Read-out in assay [1]: Fatty Acid-Binding Protein 1 (FABP1), FABP1 (gene 2168)
The experiment in a line: LTEA_HepaRG_FABP1: Life Technologies and Expression Analysis (LTEA) Assay for Fatty Acid-Binding Protein 1 (FABP1) using HepaRG (AID 2283494). In a few lines:
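FABP1 expression by TaqMan qRT-PCR, normalised to three housekeeping genes, in HepaRG cells after 48 h chemical treatment. Eight-point half-log series topping at 100 uM in 0.5% DMSO, duplicates; gain or loss fitted relative to vehicle.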

Read-out in assay [2]: Cytochrome P450 4A22 (Homo sapiens) (UniProt Q5TCH4)
The experiment in a line: LTEA_HepaRG_CYP4A22: Life Technologies and Expression Analysis (LTEA) Assay for Cytochrome P450 4A22 (CYP4A22) using HepaRG (AID 2283495). In short, it runs like this:
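qRT-PCR of CYP4A22 mRNA (Fluidigm TaqMan, normalized to three housekeeping genes) after 48 h chemical exposure of HepaRG cells; 8-point half-log series, top 100 uM, 0.5% DMSO vehicle. Bidirectional curve fitting vs DMSO baseline.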

Read-out in assay [3]: Cytochrome P450 7A1 (Homo sapiens) (UniProt P22680)
Kind of assay: LTEA_HepaRG_CYP7A1: Life Technologies and Expression Analysis (LTEA) Assay for Cytochrome P450 7A1 (CYP7A1) using HepaRG (AID 2283496). In a few lines: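 HepaRG, 48 h exposure, 8-pt half-log series from 100 uM, 0.5% DMSO vehicle, duplicates. Readout: TaqMan qRT-PCR mRNA vs three housekeeping genes; bidirectional curve fit against DMSO baseline.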

Read-out in assay [4]: Glutathione S-Transferase (GSTA2), GSTA2 (gene 2939)
The experiment in a line: LTEA_HepaRG_GSTA2: Life Technologies and Expression Analysis (LTEA) Assay for Glutathione S-Transferase (GSTA2) using HepaRG (AID 2283497). In short, it runs like this: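 GSTA2 transcript levels came from Fluidigm TaqMan qRT-PCR normalized to three housekeeping genes, fitted in both directions against DMSO. HepaRG cultures received chemicals for 48 h in serum-free induction medium (0.5% DMSO), 8 half-log concentrations up to 100 uM, duplicate.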

Read-out in assay [5]: Glutamate-cysteine ligase catalytic (GCLC), GCLC (gene 2729)
Kind of assay: LTEA_HepaRG_GCLC: Life Technologies and Expression Analysis (LTEA) Assay for Glutamate-cysteine ligase catalytic (GCLC) using HepaRG (AID 2283498). In a few lines: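 Expression by TaqMan qRT-PCR, normalized to three housekeeping genes (ACTB, GAPDH, POLR2A), with up- or down-regulation fitted against DMSO. HepaRG cells dosed in duplicate for 48 h with 8 half-log concentrations up to 100 uM, vehicle 0.5% DMSO.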

Read-out in assay [6]: growth arrest and DNA damage 45 (GADD45G), GADD45G (gene 10912)
The experiment in a line: LTEA_HepaRG_GADD45G: Life Technologies and Expression Analysis (LTEA) Assay for growth arrest and DNA damage 45 (GADD45G) using HepaRG (AID 2283499). In short, it runs like this:
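Differentiated human HepaRG cells in serum-free induction medium were exposed for 48 h to 8 half-log concentrations up to 100 uM in 0.5% DMSO, in duplicate. GADD45G mRNA was measured by TaqMan qRT-PCR, normalised to ACTB, GAPDH and POLR2A, and fitted bidirectionally against DMSO.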

Read-out in assay [7]: Glutamate-cysteine ligase regulatory (GCLM), GCLM (gene 2730)
Kind of assay: LTEA_HepaRG_GCLM: Life Technologies and Expression Analysis (LTEA) Assay for Glutamate-cysteine ligase regulatory (GCLM) using HepaRG (AID 2283500). In short, it runs like this: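 GCLM expression quantified by qRT-PCR, normalized to three housekeeping genes, after 48 h chemical treatment of HepaRG cells in duplicate at 8 concentrations (top 100 uM, half-log steps, 0.5% DMSO). Changes fitted both directions against vehicle.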

Read-out in assay [8]: Glutathione S-transferase M3 (GSTM3), GSTM3 (gene 2947)
Kind of assay: LTEA_HepaRG_GSTM3: Life Technologies and Expression Analysis (LTEA) Assay for Glutathione S-transferase M3 (GSTM3) using HepaRG (AID 2283501). In a few lines: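 Differentiated HepaRG cells in serum-free induction medium were exposed in duplicate for 48 h to 8 half-log concentrations up to 100 uM in 0.5% DMSO. GSTM3 mRNA was measured by TaqMan qRT-PCR, normalized to ACTB/GAPDH/POLR2A, and fitted bidirectionally versus DMSO.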

Read-out in assay [9]: Heat shock 70 kDa protein 1 (HSPA1A), gene 3303
Kind of assay: LTEA_HepaRG_HSPA1A: Life Technologies and Expression Analysis (LTEA) Assay for Heat shock 70 kDa protein 1 (HSPA1A) using HepaRG (AID 2283502). In short, it runs like this:
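HSPA1A expression measured by qRT-PCR with ACTB/GAPDH/POLR2A normalization; curves fitted in both directions relative to DMSO vehicle. Exposure: 48 h in HepaRG cells, duplicate 8-point half-log series from 100 uM, 0.5% DMSO, serum-free induction medium.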

Read-out in assay [10]: Hypoxia-inducible factor 1-alpha (Homo sapiens) (UniProt Q16665)
Kind of assay: LTEA_HepaRG_HIF1A: Life Technologies and Expression Analysis (LTEA) Assay for Hypoxia-inducible factor 1 (HIF1A) Trancription factor using HepaRG (AID 2283503). In short, it runs like this:
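HIF1A transcript level read by qRT-PCR (ACTB, GAPDH, POLR2A normalization) after 48 h chemical exposure of HepaRG cultures. Eight half-log concentrations, top 100 uM, 0.5% DMSO vehicle, duplicates; bidirectional curve fit against DMSO baseline.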

Read-out in assay [11]: 3-Hydroxy-3-Methylglutaryl-CoA Synthase 2 (HMGCS2), HMGCS2 (gene 3158)
Kind of assay: LTEA_HepaRG_HMGCS2: Life Technologies and Expression Analysis (LTEA) Assay for 3-Hydroxy-3-Methylglutaryl-CoA Synthase 2 (HMGCS2) using HepaRG (AID 2283504). In short, it runs like this: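 Differentiated human HepaRG cells were exposed in duplicate for 48 h in serum-free induction medium to eight concentrations (top 100 uM, half-log steps, 0.5% DMSO). HMGCS2 mRNA was quantified by TaqMan qRT-PCR, normalised to ACTB, GAPDH and POLR2A, then fitted bidirectionally against DMSO.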

Read-out in another assay: HGF (gene 3082)
The experiment in a line: LTEA_HepaRG_HGF: Life Technologies and Expression Analysis (LTEA) Assay for Hepatocyte Growth Facto (HGF) using HepaRG (AID 2283505). In a few lines:
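Differentiated human HepaRG cells in serum-free induction medium were exposed in duplicate for 48 h to eight concentrations (top 100 uM, half-log steps, 0.5% DMSO). HGF mRNA was quantified by qRT-PCR, normalized to ACTB, GAPDH and POLR2A.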

Read-out in assay [12]: Insulin Like Growth Factor 1 (IGF1), IGF1 (gene 3479)
Kind of assay: LTEA_HepaRG_IGF1: Life Technologies and Expression Analysis (LTEA) Assay for Insulin Like Growth Factor 1 (IGF1) using HepaRG (AID 2283506). In short, it runs like this: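 Expression measured by TaqMan qRT-PCR on a Fluidigm array, with three housekeeping genes for normalisation, after 48 h treatment of HepaRG cells. Top concentration 100 uM with half-log steps, 0.5% DMSO vehicle, bidirectional fit.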

Read-out in assay [13]: Intercellular Adhesion Molecule 1 (ICAM1), ICAM1 (gene 3383)
The experiment in a line: LTEA_HepaRG_ICAM1: Life Technologies and Expression Analysis (LTEA) Assay for Intercellular Adhesion Molecule 1 (ICAM1) using HepaRG (AID 2283507). In a few lines:
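Differentiated HepaRG cells in serum-free induction medium were exposed in duplicate for 48 h to eight half-log concentrations up to 100 uM in 0.5% DMSO. Transcript levels were measured by qRT-PCR normalized to ACTB, GAPDH and POLR2A; bidirectional fits relative to DMSO.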

Read-out in assay [14]: Insulin-like growth factor-binding protein 1 (IGFBP1), IGFBP1 (gene 3484)
Kind of assay: LTEA_HepaRG_IGFBP1: Life Technologies and Expression Analysis (LTEA) Assay for Insulin-like growth factor-binding protein 1 (IGFBP1) using HepaRG (AID 2283508). In a few lines: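 Differentiated human HepaRG cells in serum-free induction medium were exposed in duplicate for 48 h to eight concentrations, top 100 uM with half-log dilutions, in 0.5% DMSO. Transcript levels came from qRT-PCR normalised to ACTB, GAPDH and POLR2A, fitted bidirectionally against DMSO.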

Read-out in assay [15]: Interleukin 6 (IL6), IL6 (gene 3569)
The experiment in a line: LTEA_HepaRG_IL6: Life Technologies and Expression Analysis (LTEA) Assay for Interleukin 6 (IL6) using HepaRG (AID 2283509). In short, it runs like this:
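Transcript levels, normalized to three housekeeping genes, were quantified by qRT-PCR after 48 h chemical treatment of HepaRG cells. Eight-point half-log series from 100 uM in 0.5% DMSO, duplicates. Fitted both directions against DMSO baseline.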

Read-out in assay [16]: Interleukin 6 Receptor (IL6R), IL6R (gene 3570)
Kind of assay: LTEA_HepaRG_IL6R: Life Technologies and Expression Analysis (LTEA) Assay for Interleukin 6 Receptor (IL6R) using HepaRG (AID 2283510). In short, it runs like this:
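IL6R transcript level by qRT-PCR after 48 h chemical exposure (8-point, half-log, max 100 uM, 0.5% DMSO vehicle) of HepaRG cells in serum-free induction medium. Normalized to three housekeeping genes; curves fitted in both directions relative to DMSO.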

Read-out in assay [17]: Potassium channel subfamily K member 1 (KCNK1), KCNK1 (gene 3775)
The experiment in a line: LTEA_HepaRG_KCNK1: Life Technologies and Expression Analysis (LTEA) Assay for Potassium channel subfamily K member 1 (KCNK1) using HepaRG (AID 2283511). In a few lines: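 KCNK1 transcript measured by TaqMan qRT-PCR against three housekeeping genes, after HepaRG cells were treated 48 h with eight half-log concentrations (top 100 uM, 0.5% DMSO). Curves fitted bidirectionally relative to vehicle.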

Read-out in assay [18]: JUN Transcription Factor, JUN (gene 3725)
Kind of assay: LTEA_HepaRG_JUN: Life Technologies and Expression Analysis (LTEA) Assay for JUN Transcription Factor using HepaRG (AID 2283513). In a few lines:
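mRNA measured by TaqMan qRT-PCR after 48 h chemical exposure of HepaRG cultures; normalization to three housekeeping genes. Duplicate eight-point half-log curves from 100 uM in 0.5% DMSO; gain or loss fitted against DMSO baseline.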

Read-out in assay [19]: Keratin 19 (KRT19), KRT19 (gene 3880)
The experiment in a line: LTEA_HepaRG_KRT19: Life Technologies and Expression Analysis (LTEA) Assay for Keratin 19 (KRT19) using HepaRG (AID 2283512). In short, it runs like this: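 Differentiated human HepaRG cells, plated 48 h, were exposed in duplicate for 48 h in serum-free induction medium to eight half-log concentrations up to 100 uM in 0.5% DMSO. KRT19 mRNA was quantified by qRT-PCR, normalized to ACTB, GAPDH and POLR2A, and fitted bidirectionally versus DMSO.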

The source made the active and inactive calls. The calls were made as follows: active = hit-call score of the fitted dose curve at least 0.9, where 1 is the maximum; inactive = score below 0.9.

Chain of Hypoxia-inducible factor 1-alpha (Homo sapiens) (Q16665 whole entry, looked up): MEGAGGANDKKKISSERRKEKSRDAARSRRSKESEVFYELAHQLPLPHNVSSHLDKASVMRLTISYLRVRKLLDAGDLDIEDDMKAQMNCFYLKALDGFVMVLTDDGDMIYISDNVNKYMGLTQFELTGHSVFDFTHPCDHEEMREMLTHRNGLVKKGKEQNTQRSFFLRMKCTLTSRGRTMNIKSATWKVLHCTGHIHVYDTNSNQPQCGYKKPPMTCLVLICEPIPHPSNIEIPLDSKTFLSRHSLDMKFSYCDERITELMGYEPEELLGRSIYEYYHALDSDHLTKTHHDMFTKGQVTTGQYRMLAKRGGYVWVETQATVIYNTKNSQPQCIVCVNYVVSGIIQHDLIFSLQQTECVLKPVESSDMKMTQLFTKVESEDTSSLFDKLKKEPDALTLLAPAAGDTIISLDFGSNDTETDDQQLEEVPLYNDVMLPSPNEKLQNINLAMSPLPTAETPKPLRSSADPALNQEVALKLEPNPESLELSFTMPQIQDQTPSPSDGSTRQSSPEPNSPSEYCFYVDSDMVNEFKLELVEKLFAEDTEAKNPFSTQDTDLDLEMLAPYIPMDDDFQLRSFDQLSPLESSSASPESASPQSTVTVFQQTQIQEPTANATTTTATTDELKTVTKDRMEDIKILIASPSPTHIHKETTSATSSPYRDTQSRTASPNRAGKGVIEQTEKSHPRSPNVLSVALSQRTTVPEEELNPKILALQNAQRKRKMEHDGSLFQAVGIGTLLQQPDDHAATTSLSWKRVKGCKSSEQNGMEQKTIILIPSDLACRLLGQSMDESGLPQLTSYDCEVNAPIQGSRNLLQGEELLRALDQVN

In the case of `CCCCN(CCCC)SN(C)C(=O)Oc1cccc2c1OC(C)(C)C2`, the compound was classed as inactive in assay [1], in assay [2], in assay [4], in [5], in assay [6] and in [7]. Moreover, the compound was classed as inactive (in assay [8]; in assay [9]; in assay [10]; in assay [11]; with HGF (gene 3082); in assay [12]). For the same compound, the outcome in [13], in assay [14], in assay [15], in [16], in assay [17] and in assay [18] was inactive. The concentration at half-maximal activity (AC50) (usually the midpoint of the concentration-response curve, whichever way the signal moves) in assay [3] is 50 µM (active).
Regarding `Cc1ccc(O)cc1C`, the call in assay [1], in assay [4], in assay [5], in assay [6], in assay [7] and in [8] was inactive. Also, the call in [9], in assay [10], in assay [11], in assay [12], in assay [13] and in [14] was inactive. Further, the result in assay [15], in assay [16], in assay [17] and in assay [18] was inactive.
As for `O=P1(N(CCCl)CCCl)NCCCO1` (configuration not stated), the outcome in [1], in [2], in assay [3], in assay [4], in [5] and in assay [6] was inactive. For the same compound, the call (in assay [7]; in assay [8]; in [9]; in assay [11]; with HGF (gene 3082); in assay [12]) was inactive. In addition, the outcome in assay [13], in assay [14], in assay [15], in assay [16], in [17] and in assay [18] was inactive.
Regarding `CCC1(c2ccccc2)C(=O)N=C(O)NC1=O` (configuration not stated), the outcome in assay [1], in assay [2], in [3], in assay [4], in assay [5] and in assay [6] was inactive. In addition, the result (in assay [7]; in [8]; in assay [9]; in assay [10]; in [11]; with HGF (gene 3082)) was inactive. In addition, the compound was called inactive in assay [12], in assay [13], in [14], in [15], in assay [16] and in assay [17]. In [18], the call was inactive.
Turning to `CC(C)(C)c1ccc(O)cc1`, the call in assay [1], in assay [4], in assay [5], in assay [6], in assay [7] and in [8] was inactive. In addition, the compound was classed as inactive in assay [9], in [10], in [11], in [12], in assay [13] and in assay [14]. Besides, the call in [15], in assay [16], in [17], in assay [19] and in assay [18] was inactive.
For the compound `O=C(O)C1C(C(=O)O)C2(Cl)C(Cl)=C(Cl)C1(Cl)C2(Cl)Cl` (configuration not stated), the outcome in assay [1], in assay [2], in assay [3], in [4], in assay [6] and in assay [7] was inactive. The call (in assay [8]; in assay [9]; in [11]; in the assay with HGF (gene 3082); in assay [12]; in [13]) was inactive. For the same compound, the result in assay [14], in assay [15], in assay [16], in assay [17] and in assay [18] was inactive. In assay [5], the AC50 was 50 µM (active).

(Values after PubChem BioAssay (EPA / NIEHS).)
